Test results taken from PubChem BioAssay (NCATS).
Several values for one entry are separate records, joined by “and”; a condition that tells them apart may be missing. Identical values can stand only once. Inconclusive results are not listed. More than one record can exist for a structure, and the calls need not agree. A number with no mark means an inactive call. Activity calls are given as the source filed them. Calls come from the whole dose curve; as a rule, active = well fitted inhibition curve with a large enough effect; inconclusive = small, poorly fitted or top-dose-only effect; inactive = flat fitted curve, though single readings scatter.

Legend:
CRL-7250 = normal cell line; experiment: Cytotoxic Profiling of Annotated Libraries Using Quantitative High-Throughput Screening (AID 1296008); conditions: Five cell lines viability, CellTiter-Glo ATP luminescence, 48-72 h; max response: active compounds read low; note: potency is the fitted concentration of half-maximal effect; for max response: % is set by controls: 0 for no effect and ±100 for the full control effect
Outline: (§1)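 Cytotoxicity was measured as CellTiter-Glo ATP luminescence, read after 10 min at room temperature. Compound treatment of the cells lasted 48 or 72 hr at 37 degrees Celsius in a qHTS format.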

HaCat = experiment: as above; conditions: Five cell lines viability, CellTiter-Glo ATP luminescence, 48-72 h; max response: active compounds read low
Outline: as §1

KB-3-1 = experiment: as above; conditions: Five cell lines viability, CellTiter-Glo ATP luminescence, 48-72 h; max response: active compounds read low
Outline: as §1

NIH3T3 = experiment: as above; conditions: Five cell lines viability, CellTiter-Glo ATP luminescence, 48-72 h; max response: active compounds read low
Outline: as §1

SC27B = experiment: qHTS profiling for inhibitors of Plasmodium falciparum proliferation (AID 504749);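 note: 0% = DMSO vehicle and full inhibition = artemisinin control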; conditions: P. falciparum in erythrocytes, SYBR Green DNA, 72 h; series mostly up to 28.7 µM
Outline: (§2)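 In a 72 h erythrocytic culture (37 C, humidified, 5% CO2) at 2.5% hematocrit and 0.3% starting parasitemia, compounds were tested; SYBR Green I in detergent lysis buffer stained parasite DNA overnight.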

TAB113 = experiment: as above; conditions: P. falciparum in erythrocytes, SYBR Green DNA, 72 h; series mostly up to 28.7 µM
Outline: as §2

TAB109 = experiment: as above; conditions: P. falciparum in erythrocytes, SYBR Green DNA, 72 h; series mostly up to 28.7 µM
Outline: as §2

TAB165 = experiment: as above; conditions: P. falciparum in erythrocytes, SYBR Green DNA, 72 h; series mostly up to 28.7 µM
Outline: as §2

HEK293 = experiment: Cytotoxic Profiling of Annotated Libraries Using Quantitative High-Throughput Screening (AID 1296008); conditions: Five cell lines viability, CellTiter-Glo ATP luminescence, 48-72 h; max response: active compounds read low; note: potency is the fitted concentration of half-maximal effect; for max response: % is set by controls: 0 for no effect and ±100 for the full control effect
Outline: as §1
Note: nearly all actives have a fitted effect of over 60% in size.

Q: `COC(=O)N[C@H](C(=O)N1CCC[C@@H]1c1ncc(-c2ccc(-c3ccc(-c4cnc([C@@H]5CCCN5C(=O)[C@@H](NC(=O)OC)C(C)C)[nH]4)cc3)cc2)[nH]1)C(C)C` was tested. Which outcome (CRL-7250) did it give?
A: Its outcome is “inactive”.

Q: And the outcome (HaCat)?
A: Its outcome is “inactive”.

Q: What about the max response (KB-3-1) of the same compound?
A: The max response was 1.64%.

Q: What about the max response (NIH3T3) of the same compound?
A: Its max response is 2.81%.

Q: For `CCCCC1C(=O)N(c2ccccc2)N(c2ccccc2)C1=O`, which Potency (SC27B) is on record?
A: Its Potency is “inactive”.

Q: And the Potency (TAB113)?
A: Its Potency is “inactive”.

Q: And the max response (CRL-7250)?
A: Its max response is -3.59%.

Q: And the max response (HaCat)?
A: Its max response is -4.56%.

Q: And the max response (KB-3-1)?
A: Its max response is 0.189% and 30.8%.

Q: And the max response (NIH3T3)?
A: Its max response is -4.9%.

Q: `CC1(C)O[C@H]2C[C@@H]3[C@H]4CCC5=CC(=O)C=C[C@]5(C)[C@@]4(F)[C@@H](O)C[C@]3(C)[C@]2(C(=O)CO)O1` was tested. Which Potency (SC27B) did it give?
A: The Potency was “inactive”.

Q: What about the outcome (TAB109) of the same compound?
A: Its outcome is “inactive”.

Q: What about the Potency (TAB113) of the same compound?
A: Its Potency is “inactive”.

Q: And the Potency (TAB165)?
A: The Potency was “inactive”.

Q: What about the max response (CRL-7250) of the same compound?
A: Its max response is -11.3%.

Q: And the max response (HaCat)?
A: Its max response is -12.9%.

Q: And the max response (KB-3-1)?
A: The max response was 1.25%.

Q: How did the max response (CRL-7250) turn out when `N#CC(=C(N)Sc1ccccc1N)C(C#N)=C(N)Sc1ccccc1N` was run?
A: Its max response is -7.68%.

Q: What about the max response (NIH3T3) of the same compound?
A: Its max response is -4.19%.

Q: How did the max response (CRL-7250) turn out when `Cc1cc(OCCCc2c(C(=O)O)n(Cc3cccnc3)c3c(-c4c(COc5ccc(N6CCN([S+](C)(=O)[O-])CC6)cc5)nn(C)c4C)cccc23)cc(C)c1Cl` was run?
A: Its max response is -16.6%.

Q: And the max response (HaCat)?
A: Its max response is -19.1%.

Q: And the max response (NIH3T3)?
A: The max response was -3.92%.

Q: For `CCn1c(C(=O)N(C2CC2)C2CC2)cc2c3c(ncn3C)c(Nc3cc(C)n(C)n3)nc21`, which max response (CRL-7250) is on record?
A: The max response was 3.88% and -9.32%.

Q: And the max response (HaCat)?
A: The max response was 2.37% and -28.6%.

Q: What about the max response (KB-3-1) of the same compound?
A: The max response was 3.91% and 9.29%.

Q: What about the Potency (NIH3T3) of the same compound?
A: Its Potency is 23.5 µM (active).

Q: `NC(=O)c1cccc(-c2cc(Nc3ccc(OC(F)(F)F)cc3)ncn2)c1` was tested. Which max response (CRL-7250) did it give?
A: The max response was -7.69% and -0.175%.

Q: What about the outcome (HaCat) of the same compound?
A: The outcome was “inactive”.

Q: And the max response (KB-3-1)?
A: The max response was -13.5%.

Q: What about the max response (NIH3T3) of the same compound?
A: The max response was 0.478% and -10.9%.

Q: How did the Potency (HEK293) turn out when `Clc1cc(Cl)cc(CNc2ncncc2-c2ccc3c(c2)OCO3)c1` was run?
A: Its Potency is 20.9 µM (active).

Q: For `CN[C@@H](C)C(=O)N[C@H]1CN(C(=O)CC(C)C)CC[C@H]2CC[C@@H](C(=O)NC(c3ccccc3)c3ccccc3)N2C1=O`, which max response (HEK293) is on record?
A: Its max response is -1.1%.

Q: And the Potency (HaCat)?
A: The Potency was 16.6 µM (active) and 23.1 µM (active).

Q: And the max response (KB-3-1)?
A: Its max response is 2.72% and 0.688%.

Q: And the max response (NIH3T3)?
A: The max response was -2.17% and -4.72%.

Q: `CO[C@H]1C[C@@H]2CC[C@@H](C)[C@@](O)(O2)C(=O)C(=O)N2CCCC[C@@H]2C(=O)O[C@H]([C@H](C)C[C@@H]2CC[C@H](OP(C)(C)=O)[C@H](OC)C2)CC(=O)[C@H](C)C=C(C)[C@@H](O)[C@@H](OC)C(=O)[C@H](C)C[C@H](C)C=CC=CC=C1C` was tested. Which max response (CRL-7250) did it give?
A: The max response was -18.4%.

Q: What about the outcome (HaCat) of the same compound?
A: Its outcome is “inactive”.

Q: And the max response (NIH3T3)?
A: The max response was 4.15%.

Q: With `CC(C)OC(=O)CCCC=CC[C@@H]1[C@H](C=C[C@@H](O)COc2cccc(C(F)(F)F)c2)[C@H](O)C[C@@H]1O` as the compound, how does the Potency (HEK293) read?
A: The Potency was 11.8 µM (active).

Q: Which max response (CRL-7250) does the source give for `CC(=O)OC1C(C)OC(Oc2c(-c3ccc(O)cc3)oc3cc(O)cc(O)c3c2=O)C(O)C1OC(C)=O` (centres undefined) here?
A: Its max response is -21.1%.

Q: And the max response (KB-3-1)?
A: The max response was 7.1%.

Q: What does the source list for `COc1cccc2c1CCCC2CCCN1CCN(C2CCCCC2)CC1` (centres undefined)?
A: Potency (HEK293): 14.8 µM (active); max response (HaCat): -16.8%

Q: Which Potency (HEK293) does the source give for `O=C(O)c1ccc(-c2cc3cccnc3c(-c3ccc4nonc4c3)n2)cc1` here?
A: Its Potency is 14.8 µM (active).

Q: What about the outcome (HaCat) of the same compound?
A: The outcome was “inactive”.

Q: Which outcome (CRL-7250) does the source give for `O=C1NC(=O)C(=Cc2cccc(C(F)(F)F)c2)S1` here?
A: Its outcome is “inactive”.

Q: What about the max response (HaCat) of the same compound?
A: Its max response is -6.56%.

Q: And the max response (NIH3T3)?
A: Its max response is -7.62%.

Q: For `CC[C@]1(O)C[C@@H]2CN(CCc3c([nH]c4ccccc34)[C@@](C(=O)OC)(c3cc4c(cc3OC)N(C=O)[C@@H]3C45CCN4CC=C[C@](CC)([C@H]45)[C@@H](OC(C)=O)[C@]3(O)C(=O)OC)C2)C1` (some centres undefined), which max response (CRL-7250) is on record?
A: The max response was -20.2%.

Q: And the max response (NIH3T3)?
A: Its max response is -0.0535%.

Q: Which results are given for `COc1cc2c(cc1OC)CN(CCc1ccc(NC(=O)c3cc(OC)c(OC)cc3NC(=O)c3cnc4ccccc4c3)cc1)CC2`?
A: Potency (HEK293): 11.4 µM (active); max response (HEK293): -20.5%; max response (HaCat): -17.1%; outcome (KB-3-1): inactive; max response (NIH3T3): -16.8%

Q: `C=C1C(=O)OC2C=C(C)CCC=C(C)CCC12` (centres undefined) was tested. Which max response (CRL-7250) did it give?
A: Its max response is 0.517%.

Q: And the outcome (HaCat)?
A: The outcome was “inactive”.

Q: What about the max response (KB-3-1) of the same compound?
A: Its max response is 2.36%.

Q: And the max response (NIH3T3)?
A: The max response was 0.3%.

Q: With `NC(=O)[C@@H](CCC(F)(F)F)N(Cc1ccc(-c2ncon2)cc1F)S(=O)(=O)c1ccc(Cl)cc1` as the compound, how does the max response (CRL-7250) read?
A: The max response was -21.3%.

Q: What about the max response (HaCat) of the same compound?
A: Its max response is -0.733%.

Q: And the max response (KB-3-1)?
A: Its max response is -20.8%.

Q: And the max response (NIH3T3)?
A: The max response was -26.9%.

Q: Which results are given for `Cn1cc(C=C2C(=O)Nc3cccnc32)c2ccccc21`?
A: max response (CRL-7250): -3.71%; max response (HaCat): -0.233%; max response (KB-3-1): 5.23%; max response (NIH3T3): -5.8%

Q: What does the source list for `Cc1cccc(Nc2nc(-c3ccncc3)cs2)c1`?
A: max response (CRL-7250): -0.257%; outcome (HaCat): inactive; Potency (NIH3T3): 11.8 µM (active) and 7.31 µM (active)

Q: For `COc1cc2ncnc(Nc3ccc(F)c(Cl)c3)c2cc1OCCCN1CCOCC1`, which Potency (HEK293) is on record?
A: The Potency was 7.62 µM (active) and 16.8 µM (active).

Q: What about the Potency (HaCat) of the same compound?
A: Its Potency is 531 nM (active) and 2.06 µM (active).

Q: And the max response (HaCat)?
A: The max response was -57.3%.

Q: What about the max response (KB-3-1) of the same compound?
A: Its max response is -3.97% and -1.38% and 3.83%.

Q: What about the max response (NIH3T3) of the same compound?
A: The max response was -12.1% and -4.13%.

Q: For `CCC(=O)NC[C@H](Cc1ccc(OCCc2nc(-c3ccccc3)oc2C)cc1)NC(C)=CC(=O)c1ccc(C(F)(F)F)cc1`, which max response (CRL-7250) is on record?
A: The max response was -13.2%.

Q: What about the outcome (KB-3-1) of the same compound?
A: Its outcome is “inactive”.

Q: `CC(C)n1cnc2c(NCCCCCCNC(=O)OC(C)(C)C)nc(NCCO)nc21` was tested. Which Potency (HEK293) did it give?
A: Its Potency is 14.8 µM (active).

Q: What about the max response (HaCat) of the same compound?
A: The max response was -3.35%.
